Assay results taken from PubChem BioAssay AID602274 (Sanford-Burnham Center for Chemical Genomics, 2012).
Hit rate of the full screen: of about 360,000 compounds, about 160 (0.044%) were called active. No stated cut-off is given here; in the data, active means survival enhancement above about 18%; inactive means the rest. The full list was thinned out, with actives kept by preference.

Assay: enhancers of single-cell hiPSC survival, primary screen, ATPlite luminescence (AID 602274);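 further: cells exposed to compounds for 16 hours before the ATP read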
Conditions: at 20 µM, stronger effect = higher value, 100% = ROCK inhibitor wells, 0% = DMSO

Row | SMILES | survival enhancement
1 | Cc1ccc2cccc(S(=O)(=O)N3CCN(c4ccccc4F)CC3)c2n1 | 0% (inactive)
2 | O=C(NCc1nnc(SCC(=O)N2CCCc3ccccc32)o1)c1ccccc1F | 0.9% (inactive)
3 | CC(C)CCOc1ccc(C(=O)Nc2cc(S(=O)(=O)N3CCOCC3)ccc2N2CCOCC2)cc1 | -2.4% (inactive)
4 | CCOc1ncccc1C(=O)Nc1ccc2c(c1)OCCO2 | 0.1% (inactive)
5 | COC(=O)C1=C(C)N(C)C(=S)NC1c1cc(OC)ccc1OC (centres undefined) | -1.1% (inactive)
6 | O=C(c1cccs1)N1C[C@H](n2cc(C3CC3)nn2)[C@@H](O)C[C@@H]1c1ccccc1 | -0.3% (inactive)
7 | CCCCN(CCCC)C(=O)CCS(=O)(=O)c1ccc2c(c1)n(C)c(=O)c(=O)n2C | 2.7% (inactive)
8 | O=C(COC(=O)C1(c2ccc(F)cc2)CCCC1)N1CCNC1=O | 0.5% (inactive)
9 | O=C(OCCN1C(=O)c2ccccc2C1=O)[C@@H]1CC(O)CN1S(=O)(=O)c1ccccc1[N+](=O)[O-] (some centres undefined) | -1.2% (inactive)
10 | Nc1ncnc2c1ncn2[C@@H]1O[C@H](C(=O)NCC(F)(F)F)[C@@H](O)[C@H]1O | 1.8% (inactive)
11 | CCN(CC)S(=O)(=O)c1ccc(N2CCCC2)c(NS(=O)(=O)c2cccs2)c1 | 0.5% (inactive)
12 | C[C@@H]1ON(C)[C@H]2C[C@H]3c4cc(N5CCN(C)CC5)ccc4CCN3C(=O)[C@@H]12 | -2.2% (inactive)
13 | CCN1C[C@@H]2[C@@H]3C(=O)N(C)C(=O)[C@@H]3[C@](C)(C1=O)N2C(=O)c1ccccc1 | -1.3% (inactive)
14 | O=C(Nc1ccc(OC(F)(F)F)cc1)c1ccc2c(c1)no[n+]2[O-] | -0.6% (inactive)
15 | O=C(NN=Cc1ccccc1O)C(=O)NN=Cc1ccccc1O | -1.8% (inactive)
16 | COC(=O)CCSc1cc([N+](=O)[O-])cc2c1c(C1OCCS1)nn2-c1ccccc1 (centres undefined) | 19.1% (active)
17 | COc1ccc(-c2ccc(CNCCCN3CCOCC3)o2)cc1Cl | -1.8% (inactive)
18 | CCC(=O)c1ccc(OCC(O)CN2C(=O)NC(C)(C)C2=O)cc1 (centres undefined) | 0.2% (inactive)
19 | CC(C)CN(CC(C)C)CC(O)CN(c1ccccc1)S(=O)(=O)c1ccccc1[N+](=O)[O-] (centres undefined) | -0.3% (inactive)
20 | CCCCN1C(=O)CC(N2CCOCC2)C1=O (centres undefined) | 1.8% (inactive)
21 | COc1ccc(C(=O)NNC(=O)c2cnccn2)cc1[N+](=O)[O-] | -1.9% (inactive)
22 | O=C(Nc1cccnc1)c1ccc(Cl)cc1[N+](=O)[O-] | -1.2% (inactive)

Row | SMILES | survival enhancement
23 | COc1ccc(NC(=O)CC2C(=O)NC3CCCCC3N2C(=O)c2ccc(F)cc2)cc1 (centres undefined) | -0.2% (inactive)
24 | CC(C)CC(CC(C)C)=NNC(=O)c1ccc(CSc2nncn2C)cc1 | 2.3% (inactive)
25 | O=C(COC(=O)Cn1cnc2ccccc2c1=O)NCC12CC3CC(CC(C3)C1)C2 | -0.2% (inactive)
26 | CCCCNC(=O)CCn1nc(-c2ccc(Cl)cc2)ccc1=O | 0% (inactive)
27 | CCCCSc1nnc2c(n1)OC=Nc1ccccc1-2 | 1% (inactive)
28 | Cc1c(S(=O)(=O)N2CC(C)CC(C)C2)c(=O)n(C)c(=O)n1C (centres undefined) | -0.4% (inactive)
29 | CN(C)N(C)C(=O)C(O)(c1ccccc1)c1ccccc1 | -0.9% (inactive)
30 | CN(C)c1ccnc(Oc2ccc(F)cc2)c1C#N | 1.8% (inactive)
31 | COc1ccccc1CCNC(=O)c1cnccn1 | 0.7% (inactive)
32 | C=CCn1nc(-c2ccccc2)c2c(C)onc2c1=O | 0.6% (inactive)
33 | CC(C)(C)NC(=O)Cn1nnc(-c2ccccc2Cl)n1 | 1% (inactive)
34 | CCN(CC)c1ccc(NC(=O)c2ccc(=O)[nH]c2)cc1S(=O)(=O)Nc1ccc(OC)cc1 | 1.7% (inactive)
35 | CNC(=O)NC(=O)C(OC(=O)c1cccc(S(=O)(=O)N2CCCCC2)c1)c1ccccc1 (centres undefined) | 0.1% (inactive)
36 | Cc1ccc(Cl)c(OCC(=O)N(C)CC(=O)Nc2ccc(N3CCOCC3)cc2)c1 | 0% (inactive)
37 | CCn1c2c(c3ccc(OC)cc31)CCCC2=O | 0.7% (inactive)
38 | O=C(Nc1nc(-c2ccncc2)cs1)C1COc2ccccc2O1 (centres undefined) | 103% (active)
39 | COC(=O)c1ccc(CN2CCCC(C(=O)Nc3cccc(-n4cnnn4)c3)C2)cc1 (centres undefined) | 0.6% (inactive)
40 | CCOC(=O)c1c(C)[nH]c(C(=O)NCCN2CCOCC2)c1C | -0.1% (inactive)
41 | COC(=O)C1=NNC2(c3ccc(C)cc3)C(=O)N(c3cccc(C)c3C)C(=O)C12 (centres undefined) | 1.4% (inactive)
42 | COC(=O)CCSc1nccn1Cc1ccccc1 | 0.7% (inactive)
43 | Cc1nc2ccc(N)nc2nc1C | -2% (inactive)
44 | Cc1ccc(S(=O)(=O)N2CCN(C(=O)COC(=O)/C=C/c3cccc(Cl)c3)CC2)c(C)c1 | -0.9% (inactive)

Row | SMILES | survival enhancement
45 | COc1ccc(C(C#N)(CC(=O)O)c2cnccn2)cc1OC (centres undefined) | 27% (active)
46 | CC(CCc1ccc(O)cc1)NCc1ccc(Cl)cc1Cl (centres undefined) | 0.5% (inactive)
47 | COc1ccc(C(C(=O)NCc2ccccc2)N(Cc2cccs2)C(=O)c2cnccn2)cc1 (centres undefined) | 6.6% (inactive)
48 | COC(=O)C1=C(C)N(C)C(C)=C(C(=O)OC)C1c1cccc(Br)c1 | 19.8% (active)
49 | O=C(Nc1ccncc1)c1ccccc1[N+](=O)[O-] | 28.4% (active)
50 | CCc1nc2ccc(C(=O)N3CCN(S(=O)(=O)CC)CC3)cn2c1N(C=O)CCC(C)C | 0.9% (inactive)
51 | Cc1ccc(OS(=O)Nc2cccc3nccnc23)cc1 (centres undefined) | 1.2% (inactive)
52 | C=CCOc1ccc(C2/C(=C(\O)c3c(C)[nH]c(C(=O)OC)c3C)C(=O)C(=O)N2CCN(C)C)cc1 (centres undefined) | 3.5% (inactive)
53 | O=C(NCC(c1ccco1)N1CCc2ccccc2C1)c1ccccc1Cl (centres undefined) | -0.3% (inactive)
54 | COC(=O)C(C)Sc1ccc2nnc(-c3cccc(F)c3)n2n1 (centres undefined) | 1.5% (inactive)
55 | CC1(C)COC(c2cccn2Cc2ccccc2Cl)=N1 | 4.1% (inactive)
56 | C=CCn1c(C23CC4CC(CC(C4)C2)C3)n[nH]c1=S | -0.3% (inactive)
57 | O=C(Nc1ccccc1N1CCCC1)c1ccc(F)c(S(=O)(=O)N2CCOCC2)c1 | -0.3% (inactive)
58 | COc1ccc(S(=O)(=O)N(CCCN2CCCC2=O)Cc2cc3c(C)ccc(C)c3[nH]c2=O)cc1 | -2.2% (inactive)
59 | COc1ccc(C(=O)CSc2nnc(NC(=O)C3CC(=O)N(c4cccc(OC)c4)C3)s2)cc1 (centres undefined) | 0.9% (inactive)
60 | C/C(=N\Nc1cccc(C(=O)O)c1)c1ccc2c(c1)Nc1ccccc1S2 | -0.6% (inactive)
61 | COCCNC(=S)c1ccc(OC)cc1 | 5.9% (inactive)
62 | COc1ccc(Cl)cc1NC(=O)[C@@H]1CCCN1C(=O)c1cccs1 | 1.2% (inactive)
63 | CC(C)Oc1ccc(S(=O)(=O)N2CCOCC2)cc1NC(=O)C1CSC2(C)CCC(=O)N12 (centres undefined) | -0.5% (inactive)
64 | COc1cc(OC)cc(C(=O)Nc2ncc3c(n2)CC(C)(C)CC3=O)c1 | 1.7% (inactive)
